Screening results: PubChem BioAssay, National Center for Advancing Translational Sciences (NCATS)
In the library only some 11% were active in any assay of this set; here they are far more common.
JMJD2A Tudor – blocks the human JMJD2A Tudor domain | O75164 | AlphaScreen JMJD2A-Tudor / H3K4me3 peptide binding | Potency, µM (titrated, usually from 114 µM), inactives show at the highest dose activity change, negative = inhibition, most hits filed as inhibitors | 390,000 tested, 4.4% active | AID 504339; also: % is scaled to controls: 0 for no effect and ±100 for the full control effect; nearly all actives have a fitted effect of over 50% in size
G9a block – blocks human histone lysine methyltransferase G9a; Q96KQ7; G9a H3K9 monomethylation, AlphaScreen, 2 h; Potency, µM (series often up to 102 µM), without a hit: at the highest dose activity, negative = inhibition, most hits filed as inhibitors; 350,000 tested, 8.8% active; also: % is scaled to controls: 0 for no effect and ±100 for the full control effect; nearly all actives have a fitted effect of over 75% in size
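Step 1: enzyme (final 20 nM) with compound, 15 min RT. Step 2: substrate peptide 500 nM and SAM 20 uM, 2 h RT. Step 3: anti-H3K9me1 antibody and AlphaScreen beads, 10 min, then plate read.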
L3MBTL1 inh – inhibitors of human L3MBTL1; AlphaScreen L3MBTL1–H3K9me1 peptide binding; Potency, µM (series often up to 57.1 µM), for inactives: at the top dose activity, negative = inhibition, hits mostly inhibitors; 230,000 tested, 0.66% active; AID 485360; Q9Y468; also: % is scaled to controls: 0 for no effect and ±100 for the full control effect; nearly all actives have a fitted effect of over 60% in size
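L3MBTL1 (50 nM) pre-complexed 30 min with biotinylated H3(1-15)K9me1 peptide (75 nM), then compounds added for 30 min at room temperature; AlphaScreen streptavidin donor/nickel chelate acceptor beads (10 ug/mL final) read after 30 min dark incubation.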
HP1b binding inh – HP1-beta chromodomain-methylated histone interaction inhibition | P83916 | 390,000 tested, 0.56% active | AlphaScreen HP1-beta / biotin-H3K9me3 peptide binding | Potency, µM (doses to about 114 µM), without a hit: top-dose activity change, negative = inhibition, hits mostly inhibitors; also: nearly all actives have a fitted effect of over 70% in size
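Compound inhibition of the preformed complex between 50 nM HP1-beta and 50 nM biotinylated H3K9me3 peptide was read by AlphaScreen. Buffer was PBS pH 7.4 with 0.01% Tween-20. Incubations ran 30 min at room temperature, with 10 ug/mL donor/acceptor beads.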
BAZ2B inh – blocks human BAZ2B; 360,000 tested, 4.4% active; AlphaScreen BAZ2B-H3K14Ac peptide displacement; Q9UIF8; Potency, µM (top dose mostly 114 µM), for the others: at the top dose activity change, negative = inhibition, actives largely listed as inhibitors; AID 504333; also: % is scaled to controls: 0 for no effect and ±100 for the full control effect; nearly all actives have a fitted effect of over 60% in size
Target sequence (Q9UIF8 whole entry, looked up): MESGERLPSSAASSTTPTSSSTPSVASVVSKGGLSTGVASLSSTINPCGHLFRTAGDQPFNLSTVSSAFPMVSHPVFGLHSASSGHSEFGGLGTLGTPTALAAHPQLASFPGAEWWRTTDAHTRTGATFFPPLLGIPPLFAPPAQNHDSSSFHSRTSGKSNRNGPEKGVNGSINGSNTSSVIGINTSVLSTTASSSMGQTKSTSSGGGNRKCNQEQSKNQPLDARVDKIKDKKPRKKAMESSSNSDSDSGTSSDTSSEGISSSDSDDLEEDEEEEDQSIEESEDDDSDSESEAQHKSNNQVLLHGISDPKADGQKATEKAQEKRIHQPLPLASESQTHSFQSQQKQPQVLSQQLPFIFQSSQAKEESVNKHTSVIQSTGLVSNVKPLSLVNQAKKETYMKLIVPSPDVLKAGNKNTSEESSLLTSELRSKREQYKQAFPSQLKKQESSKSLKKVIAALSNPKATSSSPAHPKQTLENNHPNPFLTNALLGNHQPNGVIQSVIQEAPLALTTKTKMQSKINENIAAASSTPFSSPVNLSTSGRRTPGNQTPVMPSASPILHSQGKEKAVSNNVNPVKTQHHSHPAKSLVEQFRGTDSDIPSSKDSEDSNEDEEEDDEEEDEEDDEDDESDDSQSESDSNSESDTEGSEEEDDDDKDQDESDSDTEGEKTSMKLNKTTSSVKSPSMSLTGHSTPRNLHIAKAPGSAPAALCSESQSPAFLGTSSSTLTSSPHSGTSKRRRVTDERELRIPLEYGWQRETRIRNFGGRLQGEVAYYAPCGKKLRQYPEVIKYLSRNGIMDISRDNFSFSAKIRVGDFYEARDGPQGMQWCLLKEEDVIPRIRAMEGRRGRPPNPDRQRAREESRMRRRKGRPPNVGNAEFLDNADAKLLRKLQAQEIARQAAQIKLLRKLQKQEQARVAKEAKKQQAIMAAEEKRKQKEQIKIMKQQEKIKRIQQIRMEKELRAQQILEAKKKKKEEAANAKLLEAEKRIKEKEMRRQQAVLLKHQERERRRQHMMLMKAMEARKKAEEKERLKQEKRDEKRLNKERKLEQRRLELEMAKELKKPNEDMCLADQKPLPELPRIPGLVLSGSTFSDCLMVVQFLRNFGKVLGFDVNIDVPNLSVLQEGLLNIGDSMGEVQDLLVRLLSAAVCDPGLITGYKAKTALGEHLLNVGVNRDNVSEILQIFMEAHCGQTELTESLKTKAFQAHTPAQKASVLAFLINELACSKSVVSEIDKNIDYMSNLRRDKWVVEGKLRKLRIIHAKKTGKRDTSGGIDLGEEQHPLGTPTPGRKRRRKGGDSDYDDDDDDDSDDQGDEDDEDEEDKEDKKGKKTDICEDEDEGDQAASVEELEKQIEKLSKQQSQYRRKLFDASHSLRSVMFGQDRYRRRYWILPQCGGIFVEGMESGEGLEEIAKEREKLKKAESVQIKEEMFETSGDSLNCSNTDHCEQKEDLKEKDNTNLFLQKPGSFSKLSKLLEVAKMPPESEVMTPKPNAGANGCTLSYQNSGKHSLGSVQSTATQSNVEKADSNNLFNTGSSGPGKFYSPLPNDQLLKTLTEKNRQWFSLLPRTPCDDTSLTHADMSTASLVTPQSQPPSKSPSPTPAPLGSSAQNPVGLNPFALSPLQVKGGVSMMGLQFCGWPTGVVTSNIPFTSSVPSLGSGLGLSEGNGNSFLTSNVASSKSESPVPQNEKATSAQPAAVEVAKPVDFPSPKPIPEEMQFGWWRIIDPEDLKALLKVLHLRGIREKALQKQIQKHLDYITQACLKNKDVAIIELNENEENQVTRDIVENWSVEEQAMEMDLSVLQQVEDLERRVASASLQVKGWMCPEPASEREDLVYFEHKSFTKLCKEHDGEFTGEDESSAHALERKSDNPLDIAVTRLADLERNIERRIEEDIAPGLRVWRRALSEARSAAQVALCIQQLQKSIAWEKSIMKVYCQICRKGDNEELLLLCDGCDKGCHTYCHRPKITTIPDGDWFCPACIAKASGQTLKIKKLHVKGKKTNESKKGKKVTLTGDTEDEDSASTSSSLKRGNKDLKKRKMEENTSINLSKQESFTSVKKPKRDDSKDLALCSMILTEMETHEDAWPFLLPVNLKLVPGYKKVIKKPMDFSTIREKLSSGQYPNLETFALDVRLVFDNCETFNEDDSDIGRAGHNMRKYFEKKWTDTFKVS
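Inhibition is scored as reduced AlphaScreen emission. The BAZ2B/b-H3(5-23)K14Ac complex (50 nM each) in PBS pH 7.4, 0.01% Tween-20 meets compound (up to 110 uM) for 30 min at RT before bead addition.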
The depositor's hits bear a star; ? = inconclusive; / = no result shown; [ ] = remark or other dose. Calls follow the shape of the dose curve; as a rule, active = well fitted inhibition curve with a large enough effect; inconclusive = small, poorly fitted or top-dose-only effect; inactive = no such curve, though single readings can be large or run the other way. Potency is read from the fitted curve at half-maximal effect.

SMILES	JMJD2A Tudor	G9a block	L3MBTL1 inh	HP1b binding inh	BAZ2B inh
COc1ccc(-c2cc(C)no2)cc1S(=O)(=O)NC1CCC(C)CC1 (centres undefined)	-14.9%	-0.4%[59 µM]	/	21.5%	-8.6%
Cc1cc(C(F)(F)F)nc(SCCN2CCOCC2)c1C#N	-14.1%	12.6µM*	7.8%	38.4%	1.6%
COc1cc(CN2CCC(C(=O)NC3CCCC3)CC2)cc(Br)c1O	3.16µM*	10µM*	-8.2%	-50.5%	50.1µM*
CC(C)N(Cc1cnn(C)c1)C(=O)c1ccc(OC2CCN(Cc3ccccn3)CC2)cc1	-35.9%	44.7µM*	/	27.7%	89.1µM*
O=C(CSC1=NNC(c2ccccn2)S1)Nc1cccc(Cl)c1 (centres undefined)	22.4µM*	/	/	14.2%	7.08µM*
COc1ccccc1N(C1=NCCCS1)S(=O)(=O)c1ccc(C(C)(C)C)cc1	-35.4%	6.3%	-6.0%	1.7%	-1.3%
CCCCN1C(=O)/C(=C/C=C2\Oc3ccccc3N2CC)SC1=S	-9.0%	16.9%[0.501 µM]	-6.5%	12.6%	?
N#CCC(=O)Nc1ccc(C(=O)OCC(=O)c2ccc3c(c2)NC(=O)CO3)cc1	-29.1%	7.6%[12.7 µM]	2.7%	10.1%	-22.3%
C[C@@H]1C=C[C@](Cc2ccccc2)(C(=O)NCCc2c[nH]c3ccccc23)N1C(=O)c1ccccc1	?	50.1µM*	-7.4%	-15.7%	?
COc1ccccc1OCCCCCCN1CCOCC1	20µM*	12.6µM*	4.3%	?	50.1µM*
O=C(Nc1nc(-c2ccccn2)cs1)C1CCCC1	?	?	?	-16.7%	50.1µM*
O=C1CC(C(=O)O)S/C(=N\NC(=O)c2ccccc2)N1 (centres undefined)	1.41µM*	?	12.3%	10.6%	50.1µM*
CCc1ccc(-n2c(=O)c3ccccc3n3c(=S)[nH]nc23)cc1	4.47µM*	1.41µM*	/	4.4%	-2.3%
COc1cccc(N2CCN(c3ccc4nnc(CCC(=O)Nc5ccc(C)cn5)n4n3)CC2)c1	-33.0%	-1.9%	/	-12.0%	-36.5%
N#CCCN1CCN(C(=S)c2ccc(-c3ccc(Cl)c(Cl)c3)o2)CC1	50.1µM*	?	-19.4%	?	/
COC(=O)c1ccc(OCC2c3cc(OC)c(OC)cc3CCN2C(=O)c2ccc(OC)cc2)cc1 (centres undefined)	-33.6%	-47.5%[59 µM]	/	-21.8%	?
COc1ccc(C(C)=O)c(OC(=O)c2ccco2)c1	4.1%	44.7µM*	-2.6%	32.5%	?
CCN(CC)CCN(C)C1CCC(c2ccccc2)CC1 (centres undefined)	6.31µM*	8.91µM*	8.0%	?	56.2µM*
CCOc1cc(C(N)=O)cc(Cl)c1OCc1ccccc1	-11.6%	-7.2%[59 µM]	3.7%	23.8%	?
CCn1c(CSc2nc3ccccc3s2)nnc1SCC(N)=O	-16.4%	0.6%	0.6%	12.9%	-2.2%
CC1CCN(S(=O)(=O)c2ccc(N/N=C(/C#N)C(N)=O)cc2)CC1	-15.5%	6.3%[2.33 µM]	-11.8%	-18.3%	-29.7%
Cc1ccc(C(=O)c2sc(Nc3ccccc3)c(S(=O)(=O)c3ccccc3)c2N)c(C)c1	?	-30.1%[59 µM]	/	2.5%[57 µM]	-31.1%
CC(C)(C)c1ccc(-c2noc(CCC(=O)Nc3cccc(Cl)c3)n2)cc1	-15.6%	?	/	25.3%	-6.5%
O=C(OCCCc1cc2ccccc2c(=O)o1)c1ccc2c(c1)OCO2	26.6%	3.6%[0.501 µM]	21.4%	75.8%	29.2%
CC(=O)Sc1nc(-c2ccccc2)[nH]c1S(=O)(=O)c1ccc(C)cc1	12.6µM*	2.24µM*	-1.3%	?	?
SMILES	JMJD2A Tudor	G9a block	L3MBTL1 inh	HP1b binding inh	BAZ2B inh
COc1cc(/C=N/Nc2ccc(S(N)(=O)=O)cc2[N+](=O)[O-])cc(OC)c1O	-18.7%	/	-22.8%	30.4%	?
Cc1ccc(C(=O)Nc2ccc(O)cc2C(=O)O)cc1	?	-9.7%[59 µM]	/	23.4%	-9.9%
CCOc1ccc(C(=O)NCC(C)C)cc1	6.3%[57.1 µM]	0.891µM*	/	16.8%	8.1%
COc1cc2ccccc2cc1C(=O)Nc1cccc(-c2nc3cc(C)ccc3o2)c1C	-11.1%	-26.6%[59 µM]	/	33.3%	1.7%
O=C(CN1C(=O)/C(=C2/SC(=S)N(CCS(=O)(=O)O)C2=O)c2ccccc21)Nc1cccc(Br)c1	44.7µM*	/	-10.2%	50.1µM*	/
CC(=O)Nc1cc(NC(C)=O)cc(C(=O)N2CCCC3CCCCC32)c1 (centres undefined)	56.2µM*	50.1µM*	/	?	50.1µM*
O=C(N/N=C/c1ccc(N2CCCCC2)o1)C(O)(c1ccccc1)c1ccccc1	/	12.6µM*	-8.6%	/	-27.7%
NC1CCN(c2nc3c(cc2F)c(=O)c(C(=O)O)cn3-c2ccc(F)cc2F)C1 (centres undefined)	50.1µM*	-16.8%[12.7 µM]	/	77.7%	/
COC(=O)C1(CO)NC(c2cccs2)C2C(=O)N(c3ccccc3)C(=O)C21 (centres undefined)	-29.8%[57.1 µM]	-7.9%	7.7%	-10.6%	8.9%
CN(C)C1(CNCC(O)c2ccccc2)CCCCC1 (centres undefined)	20µM*	20µM*	/	?	70.8µM*
CCOc1cc(C2C(C(=O)Nc3ccccc3)=C(C)Nc3ncnn32)cc(Br)c1O (centres undefined)	?	10µM*	/	12.2%[57 µM]	79.4µM*
COc1ccc(NC(=O)Cn2c(=O)ccc3cc(S(=O)(=O)N4CCCC4)ccc32)cc1Cl	-13.9%	2.2%[59 µM]	/	24.0%[57 µM]	0.8%
CCN(CC)CCCn1c(=S)[nH]c2cc(OC)c(OC)cc2c1=O	?	?	/	20.6%	-29.7%
CCN(CC)c1ccc(/C=N/Nc2nc3ccccc3[nH]2)cc1	56.2µM*	?	?	?	10µM*
COc1cccc(NC(=O)c2sc3nc(C)c(C(=O)Nc4ccc(C)cc4C)c(-c4ccco4)c3c2N)c1	-12.6%	-15.8%[59 µM]	/	56.0%	-2.4%
Oc1cccc2c(NC(=S)Nc3ccc(OC(F)F)cc3)cccc12	?	44.7µM*	-14.0%	?	44.7µM*
COCC(C)n1c(SCC(=O)Nc2sccc2C(N)=O)nc2ccccc2c1=O (centres undefined)	-19.8%	10.1%[12.7 µM]	-1.1%	15.4%	-10.1%
CCCC(O)(CCN1CCCCC1)c1ccc(OCC)cc1 (centres undefined)	-23.4%	-14.7%	1.9%	/	5.8%
CN(C)c1ccc(N2C(=NC(=O)COc3ccccc3)SC3CS(=O)(=O)CC32)cc1 (centres undefined)	?	50.1µM*	/	-12.7%	?
